Screening results: PubChem, National Center for Advancing Translational Sciences (NCATS)
Only some compounds are listed: those with a hit (about 12% of all), similar ones and a draw of the others.
BAZ2B inh: BAZ2B (human) inhibition. 360,000 compounds, 4.4% hits. Q9UIF8. Potency, µM (doses to about 114 µM), inactives show at the top dose activity change, negative = inhibition, usual class: inhibitors. AlphaScreen BAZ2B-H3K14Ac peptide displacement; also: potency is read from the fitted curve at half-maximal effect; % is scaled to controls: 0 for no effect and ±100 for the full control effect; nearly all actives have a fitted effect of over 60% in size
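Compounds, titrated to a top concentration of 110 uM, were incubated 30 min at room temperature with preformed BAZ2B/acetyl-K14 H3 peptide complex (50 nM each). Proximity signal was measured by AlphaScreen after 20 min with beads.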
PI5P4K alpha inh: inhibitors of human PI5P4K alpha | P48426 | max response, % | PI5P4Kalpha enzyme, ADP-Glo luminescence, 60 min; hits give low values | 330,000 compounds, 1.2% hits; active = max response of -50% or lower; inconclusive = between -30% and -50%; inactive = -30% or higher; also: value at the top dose of about 77 µM; % is scaled to controls: 0 for no effect and ±100 for the full control effect
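Enzyme plus substrate dispensed, test compounds pinned in, then ATP (5 microM final) added. After 60 min at RT, ADP-Glo reagent 1 for 45 min and reagent 2 for 30 min preceded luminescence imaging.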
JMJD2A Tudor inh: inhibitors of human JMJD2A Tudor domain | Potency, µM (titrated, usually from 114 µM), for inactives: at the top dose activity change, negative = inhibition, hits mostly inhibitors | AlphaScreen JMJD2A-Tudor / H3K4me3 peptide binding | 390,000 compounds, 4.4% hits; also: potency is read from the fitted curve at half-maximal effect; % is scaled to controls: 0 for no effect and ±100 for the full control effect; nearly all actives have a fitted effect of over 50% in size
Target sequence (O75164 whole entry, looked up, the tested form may be a part): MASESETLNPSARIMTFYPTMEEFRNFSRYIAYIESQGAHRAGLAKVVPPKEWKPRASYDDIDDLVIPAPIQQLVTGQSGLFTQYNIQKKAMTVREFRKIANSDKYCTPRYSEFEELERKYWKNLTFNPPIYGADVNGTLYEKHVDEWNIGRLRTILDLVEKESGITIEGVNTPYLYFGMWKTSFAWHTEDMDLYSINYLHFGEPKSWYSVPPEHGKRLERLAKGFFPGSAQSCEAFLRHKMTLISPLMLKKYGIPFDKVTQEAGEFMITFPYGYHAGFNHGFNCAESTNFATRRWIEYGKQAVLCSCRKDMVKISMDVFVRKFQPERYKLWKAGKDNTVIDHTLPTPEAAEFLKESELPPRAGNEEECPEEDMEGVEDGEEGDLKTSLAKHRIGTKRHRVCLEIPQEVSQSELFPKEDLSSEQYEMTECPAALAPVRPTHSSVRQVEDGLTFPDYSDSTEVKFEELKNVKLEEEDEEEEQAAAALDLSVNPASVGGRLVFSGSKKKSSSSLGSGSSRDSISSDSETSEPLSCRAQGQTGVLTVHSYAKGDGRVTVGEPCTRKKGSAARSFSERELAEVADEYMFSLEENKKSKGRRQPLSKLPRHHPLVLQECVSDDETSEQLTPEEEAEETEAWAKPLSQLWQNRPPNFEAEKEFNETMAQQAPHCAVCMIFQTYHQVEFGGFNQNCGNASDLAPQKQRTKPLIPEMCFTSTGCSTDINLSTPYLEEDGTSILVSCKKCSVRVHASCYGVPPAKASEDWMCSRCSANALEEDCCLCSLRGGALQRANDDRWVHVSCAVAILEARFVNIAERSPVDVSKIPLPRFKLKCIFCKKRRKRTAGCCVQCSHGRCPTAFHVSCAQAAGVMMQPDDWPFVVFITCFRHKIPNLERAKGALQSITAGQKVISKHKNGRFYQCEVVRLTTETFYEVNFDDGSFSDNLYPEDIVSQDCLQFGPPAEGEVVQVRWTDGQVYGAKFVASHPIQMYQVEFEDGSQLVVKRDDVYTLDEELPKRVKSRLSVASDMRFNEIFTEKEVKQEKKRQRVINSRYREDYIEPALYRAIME
PLK1 PBD block: PLK1 (human) polo-box domain binding inhibition. Potency, µM, inactives show max response, negative = inhibition, actives largely listed as inhibitors. P53350. Plk1 PBD binding of FITC phosphopeptide, fluorescence polarization. AID 720504. 360,000 compounds, 2.8% hits; also: potency is read from the fitted curve at half-maximal effect; series mostly up to about 57 µM; % is scaled to controls: 0 for no effect and ±100 for the full control effect; nearly all actives have a fitted effect of over 65% in size
HP1b chromo inh: inhibitors of HP1-beta chromodomain binding to methylated histone tails; P83916; AlphaScreen HP1-beta / biotin-H3K9me3 peptide binding; Potency, µM (doses to about 114 µM), for the others: top-dose activity change, negative = inhibition, usual class: inhibitors; 390,000 compounds, 0.56% hits; AID 540317; also: potency is read from the fitted curve at half-maximal effect; nearly all actives have a fitted effect of over 70% in size
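AlphaScreen: HP1-beta (50 nM) preformed 30 min with biotin-H3(1-18)K9me3 peptide (50 nM) in PBS pH 7.4, 0.01% Tween-20. Compound added for 30 min at RT, then streptavidin donor/nickel chelate acceptor beads (10 ug/mL) for 30 min.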
G9a block: blocks human histone lysine methyltransferase G9a; G9a H3K9 monomethylation, AlphaScreen, 2 h; Potency, µM (series often up to 102 µM), for the others: at the highest dose activity, negative = inhibition, hits mostly inhibitors; 350,000 compounds, 8.8% hits; AID 504332; also: potency is read from the fitted curve at half-maximal effect; % is scaled to controls: 0 for no effect and ±100 for the full control effect; nearly all actives have a fitted effect of over 75% in size
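Step 1: enzyme (final 20 nM) with compound, 15 min RT. Step 2: substrate peptide 500 nM and SAM 20 uM, 2 h RT. Step 3: anti-H3K9me1 antibody and AlphaScreen beads, 10 min, then plate read.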
Starred values were filed as active, the others as inactive; ? = inconclusive; / = no result shown; [ ] = dose if it differs, or a comment. Unless noted, calls follow the shape of the dose curve; as a rule, active = well fitted curve in the direction sought with a large enough effect; inconclusive = small, poorly fitted or top-dose-only effect, or another doubt; inactive = no such curve, though single readings can be large; an effect the other way counts as inactive or inconclusive.

SMILES	BAZ2B inh	PI5P4K alpha inh	JMJD2A Tudor inh	PLK1 PBD block	HP1b chromo inh	G9a block
CCN(CC)CCN(C(=O)c1ccc(Br)s1)c1nc2cc3c(cc2s1)OCO3	/	1.1	-22.8%	-1.4%	34.2%	50.1µM*
O=C(O)c1cccc(S(=O)(=O)N2CCN(Cc3ccc4c(c3)OCO4)CC2)c1	6.1%	-6.1	-15.7%	-11.5%	-11.4%	-9.9%
COc1cccc(C2C(C#N)=C(NC(=O)CCc3ccccc3)Oc3ccc4ccccc4c32)c1 (configuration not stated)	/	/	-24.0%	/	/	/
Cn1cnc2c(NCc3ccccc3)nc(Cl)nc21	/	/	-5.0%	/	19.7%	/
c1ccc(-c2nnc3sc(-c4csc5c4CCCC5)nn23)cc1	13.9%	?	?	10.6µM*	?	5.01µM*
CN(Cc1ccccc1)S(=O)(=O)c1ccc2[nH]c(=O)ccc2c1	-25.7%	-27.3	-20.8%	-4.6%	33.6%	-47.7%
O=C(Nc1cccc(-c2cn3c(n2)SCC3)c1)c1ccc(Br)o1	56.2µM*	-5.4	-12.0%	-7.4%	25.3%	7.94µM*
CCOc1ccc2oc(C(=O)N(C)CC(=O)Nc3ccc(OCC)c(OCC)c3)c(C)c2c1	-34.4%	-4.0	-24.1%	2.2%	-5.5%	56.2µM*
Oc1ccccc1C1NN=C(c2ccccc2)S1 (configuration not stated)	17.8µM*	2.1	-19.7%	?	77.2%	/
CC(CNC(=O)c1nnc(Cc2ccc(F)cc2)o1)c1ccccc1 (configuration not stated)	-34.1%	/	-3.9%	/	4.4%	-18.6%[59 µM]
N#CC1=C(N)N(c2ccccc2)C(c2cccc([N+](=O)[O-])c2)C1(C#N)C#N (configuration not stated)	?	-14.3	?	?	-15.6%	44.7µM*
O=C(NNc1ccccc1[N+](=O)[O-])Nc1ccc(Cl)c(Cl)c1	?	8.6	-15.3%	-0.2%	4.8%	7.08µM*
COc1ccccc1NS(=O)(=O)c1cc(NC(=O)c2cc[n+]([O-])cc2)ccc1N1CCCC1	/	-24.6	63.1µM*	2.99µM*	?	?
O=C(COC(=O)CSc1ccc2ccccc2c1)NC1CCCC1	-0.4%	-3.4	-4.2%	-9.1%	43.1%	?
CC1=CC(c2ccccc2)n2nc(N3C(=O)C4CC=CCC4C3=O)nc2N1 (configuration not stated)	-35.0%	0.7	-32.8%	-7.5%	22.8%	25.1µM*
CCOC(=O)N1CCc2c(sc3c2c(=O)n(-c2ccc(Cl)cc2)c(=O)n3CC(C)C)C1	0.1%	/	7.3%	/	30.8%	-1.3%[59 µM]
c1ccc2c(c1)OCC(c1nn3c(Cn4nnc5ccccc54)nnc3s1)O2 (configuration not stated)	50.1µM*	/	?	23.8µM*	?	5.01µM*
Cc1ncc(CO)c(/C=N/NC(=O)c2cc(O)c(O)c(O)c2)c1O	10µM*	/	/	/	/	?
COc1cccc2sc(N3CCN(C(=O)CS(=O)(=O)c4ccc(Cl)cc4)CC3)nc12	-21.4%	/	-32.8%	/	7.0%	-32.0%[59 µM]
Cc1nnc(NC(=O)c2ccccc2NC(=O)c2ccccc2)s1	-17.0%	0.2	-7.3%	-6.3%	47.8%	50.1µM*
C/C=C(/C)C(=O)Nc1cccc(C2=NOC3(C2)C[C@@H](C(N)=O)N(C(=O)CC(c2ccccc2)c2ccccc2)C3)c1 (some centres not stated)	-27.4%	1.4	-30.8%	-0.3%	18.0%	-26.5%[59 µM]
O=C(NC1CC(=O)N(c2ccc(Cl)cc2)C1)c1cc2ccccc2o1 (configuration not stated)	-1.0%	/	-5.8%	/	-5.0%	2.9%[59 µM]
COCCN(C(=O)c1snc(C(N)=O)c1N)C(C(=O)NC1CCCCC1)c1ccc(OC)c(OC)c1 (configuration not stated)	-5.8%	0.2	-5.5%	-16.7%	20.2%	17.5%
O=C(O)c1ccc(CNC(=O)C2CCCN2C(=O)OCc2ccccc2)cc1 (configuration not stated)	1.1%	2.3	-13.5%	2.4%	24.4%	15.7%
CCc1ccccc1OCCCCN1CCCCC1	?	8.6	1.78µM*	1.4%	?	39.8µM*
SMILES	BAZ2B inh	PI5P4K alpha inh	JMJD2A Tudor inh	PLK1 PBD block	HP1b chromo inh	G9a block
C=CCn1c(C)cc(C(=O)COC(=O)c2ccc(N)c([N+](=O)[O-])c2)c1C	?	-3.9	?	4.8%	-14.9%	?
COc1ccccc1NS(=O)(=O)c1cc(NC(=O)c2sccc2C)ccc1N1CCOCC1	-4.5%	4.6	-14.0%	-15.3%	15.4%	4.0%[12.7 µM]
CC1=NN(C(N)=S)C(=O)C1N=Nc1ccc(O)cc1 (configuration not stated)	-21.1%	-27.1	-8.3%[11.4 µM]	?	-26.6%	?
CS(=O)(=O)c1cccc(C(=O)Nc2nnc(C3=COCCO3)o2)c1	17.8µM*	0.1	3.16µM*	?	75.0%	-10.0%[0.501 µM]
CCc1nc2ccc(C(=O)N(C)CCN(C)C)cn2c1N(C)Cc1cc2ccccc2s1	/	-9.0	/	-8.1%	/	/
COc1cc(NC(=O)NNC(=O)c2cc3occc3n2C)cc(OC)c1OC	?	1.3	-25.8%	-7.6%	9.8%	?
COc1ccccc1N1CCN(C2CC(=O)N(c3cccc(Br)c3)C2=O)CC1 (configuration not stated)	-3.4%	-3.6	-29.5%	-20.8%	21.3%	/
CCn1c(=O)c2sccc2n2c(CCCC(=O)N3CCN(c4ccc(OC)cc4)CC3)nnc12	0.7%	/	-15.0%	/	10.9%	-7.3%[59 µM]
Oc1ccc2ccccc2c1C=NCc1cn2ccsc2n1	-34.5%	/	?	?	-4.6%	8.91µM*
COc1ccc(/C(O)=C2/C(=O)C(=O)N(Cc3cccnc3)C2c2ccco2)cc1OC (configuration not stated)	-1.7%	/	25.1µM*	-4.6%	-3.8%	-7.5%
Cc1nc(C)c(-c2csc(Nc3ccc(O)cc3C)n2)s1	-4.6%	-3.1	-30.3%	26.7µM*	15.0%	-1.4%[59 µM]
CC(=O)c1ccc(NC(=O)Cn2c3ncccc3c(=O)n2-c2ccc(C)cc2)cc1	2.7%	/	-9.6%	/	43.3%	-40.1%[59 µM]
C[C@@H](O)C1NC(=O)[C@H](CCCCN)NC(=O)c2cc([N+](=O)[O-])cc(F)c2NCCCC[C@@H](C(N)=O)NC1=O (some centres not stated)	-27.1%	0.5	-24.5%	-4.3%	18.1%	?
COC(=O)c1cn(C(=O)c2ccc(C)cc2)c2ccccc12	88.5%	4.4	?	18.9µM*	77.6%	255.1%
COc1ccc(-c2cc(C(F)(F)F)n3nc(C(=O)Nc4sc5c(c4C(=O)OC(C)C)CCCC5)cc3n2)cc1OC	8.8%	/	-11.6%	/	19.2%	?
CC(=O)Nc1ccc(S(=O)(=O)Nc2nnc(C(C)C)s2)cc1	?	-1.0	-33.3%	?	-2.4%	25.1µM*
O=C(O)c1ccc(NC(=S)NC(=O)c2ccc(-c3ccccc3)cc2)cc1	?	-54.6*	?	?	?	17.8µM*
CCOC(=O)C1(C)C=C(Nc2ccc(Br)cc2)C(=O)N1c1ccccc1 (configuration not stated)	1.3%	/	-5.9%	/	14.5%	?
